This note sets out measurements from PubChem BioAssay AID686979 (National Center for Advancing Translational Sciences (NCATS), 2013).

Structures are written as SMILES. Where “and” joins values, the source holds several entries; their conditions need not be identical. Equal values may be shown once. Among all 420,000 compounds or so, about 50,000 (12%) were called active. Inconclusive results (about 26%) are left out. Calls come from the whole dose curve; as a rule, active = well fitted inhibition curve with a large enough effect; inconclusive = small, poorly fitted or top-dose-only effect; inactive = flat fitted curve, though single readings scatter. Shown is part of a subset that was picked to be rich in actives.
% is set by controls: 0 for no effect and ±100 for the full control effect; potency is the fitted concentration of half-maximal effect.

A short description of this assay: qHTS for Inhibitors of human tyrosyl-DNA phosphodiesterase 1 (TDP1): qHTS in cells in presence of CPT. Note: nearly all actives have a fitted effect of over 55% in size. The conditions noted are these: chicken DT40 Tdp1-/-;hTDP1 cells + 20 nM CPT, ATP luminescence, 48 h; series mostly up to 46.2 µM; activity change, negative = growth inhibition: at the top concentration. The essentials: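 Cell growth measured by CellTiter-Glo luminescence after a minimum 48 h, 37 C compound exposure with 20 nM CPT in Tdp1-knockout DT40 cells stably expressing hTDP1, seeded 400/well; qHTS titration format.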
In the case of `Cc1ccc(NC(=O)CN(C)CC(=O)Nc2cccc(F)c2)cc1[N+](=O)[O-]`, the Potency is 1.84 µM (active).

With `O=C(O)CCn1cc(C=C2C(=O)NC(=S)NC2=O)c(-c2cccc(Br)c2)n1`, the Potency entry is “inactive”.

Consider `CN1CCC(OC(=O)c2cccc(F)c2)CC1`, for which the “activity change, negative = growth inhibition” value is -5.62% (inactive).

For `COc1ccc(-c2nc(CS(=O)CC(=O)N3CCC4(CC3)OCCO4)c(C)o2)cc1` (centres undefined), the “activity change, negative = growth inhibition” value was -11.2% (inactive).

Consider `CN(C)c1cccc(C(=O)Nc2nc3ccc(S(=O)(=O)NC(C)(C)C)cc3s2)c1`, for which the Potency is 10.3 µM (active).

Consider `CC[N+]1(CCOC(=O)C(O)(c2ccccc2)c2ccccc2)CCCCC1`, for which the “activity change, negative = growth inhibition” value was 3.37% (inactive).

For the compound `CN1CCN(Cc2ccccc2C(F)(F)F)CC1`, the “activity change, negative = growth inhibition” value was -1.55% (inactive).

`c1ccc(CCCCN2CCC(c3ccccc3)CC2)cc1`: the Potency is 16.8 µM (active) and 23.1 µM (active).

Take `C=CCn1c(O)c(/C=N/N2CCOCC2)c(=O)[nH]c1=S`: the “activity change, negative = growth inhibition” value is -0.159% (inactive).

As to `CNP1(NC)=Nc2nn(-c3ccccc3)c(N)c2C(c2ccccc2)=N1`, the “activity change, negative = growth inhibition” value is -13.9% (inactive).

With `O=C1C2CCN(CC2)C1(CO)CO`, the Potency is 2.66 µM (active).

Consider `CN(C)CCCN=Cc1c(O)n(Cc2ccco2)c(=O)[nH]c1=O`, for which the “activity change, negative = growth inhibition” value was -9.19% (inactive).

Take `O=C(N/N=C/c1c(O)n(C2CC2)c(=S)[nH]c1=O)c1ccccc1Cl`: the “activity change, negative = growth inhibition” value is 13.4% (inactive).

As for `CCOC(=O)C1(c2ccccc2)CCN(CC(O)c2ccc(NC(C)=O)cc2)CC1` (centres undefined), the “activity change, negative = growth inhibition” value is 11.8% (inactive).

In the case of `CCOc1ccc(CN(CCCl)CCCl)cc1C(=O)OC`, the Potency was 4.11 µM (active).

Regarding `CCCCC(=O)N/N=C/c1c(O)n(CC)c(=S)n(CC)c1=O`, the Potency is 18.4 µM (active).

On to `c1cncc(CNC2=NCCC2)c1`, for which the “activity change, negative = growth inhibition” value is 3.64% (inactive).

`CC(C(=O)Nc1ccc(Cl)cc1Cl)N1CC=C(c2ccccc2)CC1` (centres undefined): the “activity change, negative = growth inhibition” value was -6.73% (inactive).

Turning to `CC1=CC(=Cc2sc3ccccc3[n+]2C)C=C(C)O1`, the Potency is 0.164 µM (active).

Take `COc1ccc(-c2nn(CCC#N)cc2C(=O)Nc2ccc(C(C)=O)cc2)cc1`: the “activity change, negative = growth inhibition” value is -15.6% (inactive).

Take `c1cc2c(cc1[C@H]1OC[C@H]3[C@@H]1CO[C@@H]3c1ccc3c(c1)OCO3)OCO2`: the “activity change, negative = growth inhibition” value is -10.6% (inactive).

Turning to `CSc1ccc(C(=O)C2CCCN(Cc3ccn[nH]3)C2)cc1` (centres undefined), the “activity change, negative = growth inhibition” value is 1.2% (inactive).

With `O=C(COC(=O)Cc1ccccc1)Nc1ccc(F)cc1`, the “activity change, negative = growth inhibition” value is 38.9% (inactive).

As to `CC(C)CN1CCN(Cc2ccccc2C(F)(F)F)CC1CCO` (centres undefined), the “activity change, negative = growth inhibition” value was -12.4% (inactive).

Take `CCc1ccc(N(CC)C(=O)CCn2cnc3onc(-c4ccc(F)cc4)c3c2=O)cc1`: the Potency was 16.4 µM (active).

In the case of `COC(=O)C1=C(c2cc3ccccc3s2)C[C@@H]2CC[C@H]1N2C(=O)NC(C)C`, the Potency was 23.1 µM (active).

Regarding `Cc1cc2ccccn2c1C(C[N+](=O)[O-])c1c(F)cccc1Cl` (centres undefined), the Potency is 18.4 µM (active).

Take `CCCCCn1c(=O)c(C(=O)NCc2ccccn2)c(O)c2ccccc21`: the Potency is 20.6 µM (active).

For the compound `O=C(OCCN1CCOCC1)C1(c2ccccc2)CCCC1`, the “activity change, negative = growth inhibition” value was 7.49% (inactive).

Take `O=c1[nH]c2ccccc2n1C1CCN(C(c2ccnc3ccccc23)c2nnnn2Cc2ccccc2)CC1` (centres undefined): the Potency was 20.6 µM (active).

For `c1csc(CN2CC3(CCNCC3)C2)n1`, the “activity change, negative = growth inhibition” value was -12.3% (inactive).

For `CC(=CCOc1ccc2ccc(=O)oc2c1)C1=CC(=O)C(C)(C)O1`, the Potency is 5.8 µM (active).

As to `Cc1ccsc1C(=O)C1CCCN(Cc2ccc(O)cc2)C1` (centres undefined), the “activity change, negative = growth inhibition” value is 0.994% (inactive).

In the case of `N=c1ccccn1Cc1ccccc1`, the “activity change, negative = growth inhibition” value is 8.77% (inactive).

Consider `c1ccc(C(CN2CCCCC2)c2ccccc2)cc1`, for which the “activity change, negative = growth inhibition” value is -0.305% (inactive).

As for `C1CC[C@H]([C@@]23C[C@H](C[C@H]4CCCN[C@H]42)[C@@H]2CCCCN2C3)NC1`, the activity change, negative = growth inhibition is -5.16% [at 9.04 µM] (inactive).

For `O=C1/C(=C\c2ccc3c(c2)OCO3)N2CCC1CC2`, the “activity change, negative = growth inhibition” value is -25.1% (inactive).

With `COC(=O)C1=C(c2ccc(-c3ccccc3)c(F)c2)C[C@@H]2CC[C@H]1N2C(=O)NCc1ccc(F)cc1`, the Potency was 16.4 µM (active).

As for `CCOP(=O)(OCC)C(NC(=O)c1ccc(C)cc1)C(Cl)(Cl)Cl` (centres undefined), the “activity change, negative = growth inhibition” value was 18.9% (inactive).

For `O=c1[nH]c(=O)n(Cc2ccccc2)c(O)c1/C=N/Nc1c(F)c(F)c(F)c(F)c1F`, the “activity change, negative = growth inhibition” value was -13.6% (inactive).

Take `C/C(CCc1c[nH]c2ccccc12)=N\O`: the “activity change, negative = growth inhibition” value is -8.5% (inactive).

As to `COc1ccccc1OC(=O)c1ccc(C)c(S(=O)(=O)N2CCOCC2)c1`, the “activity change, negative = growth inhibition” value is -2.39% (inactive).

Consider `C[C@H]1CN([C@@H](C)CO)C(=O)CCCn2nncc2CO[C@H]1CN(C)C(=O)Oc1ccccc1`, for which the “activity change, negative = growth inhibition” value is -12.4% (inactive).

As to `CCCOC(=O)C1C2c3ccccc3C(c3ccccc32)C1C(=O)O` (centres undefined), the “activity change, negative = growth inhibition” value was 1.5% (inactive).

On to `CCC(C)n1c(O)c(/C=N/Nc2nc3c(c(=O)n(C)c(=O)n3C)n2C)c(=O)[nH]c1=S` (centres undefined), for which the “activity change, negative = growth inhibition” value was -24.8% (inactive).

On to `Cn1cc(C(=O)OCC(=O)N2CCCC2)c2ccccc21`, for which the “activity change, negative = growth inhibition” value is 1.39% (inactive).

Take `COC(=O)[C@@]12C[C@@H](CC(=O)NCc3cccc(C(F)(F)F)c3)C(=O)N(Cc3ccco3)C1=CCC(C)(C)C2`: the Potency is 20.6 µM (active).

For the compound `N#CC(C#N)=Cc1cc(O)c(O)c([N+](=O)[O-])c1`, the “activity change, negative = growth inhibition” value was -3.8% (inactive).

Consider `COC1=CC=C2[C@H]3Cc4ccc(OC)c5c4[C@@]2(CCN3C)C1O5` (some centres undefined), for which the “activity change, negative = growth inhibition” value was -2% (inactive).

In the case of `CN(C)C(=O)NC(O)C(Cl)(Cl)Cl` (centres undefined), the “activity change, negative = growth inhibition” value was -0.512% (inactive).

Take `O=C1NC(=O)C(CCOc2ccccc2)(CCc2ccccc2)C(=O)N1`: the “activity change, negative = growth inhibition” value is -7.38% (inactive).

As to `CCOc1ccc(C2SCC(=O)Nc3c2c(C)nn3C2CCOC(C)(C)C2)cc1` (centres undefined), the “activity change, negative = growth inhibition” value was -14.3% (inactive).

Regarding `CC(=O)Nc1ccccc1C(=O)OCC(=O)c1cccc2ccccc12`, the “activity change, negative = growth inhibition” value was -14.8% (inactive).

As for `Cc1c(Oc2cc(NN3CCCCC3)c([N+](=O)[O-])cc2[N+](=O)[O-])cccc1[N+](=O)[O-]`, the “activity change, negative = growth inhibition” value is -26.6% (inactive).
